# High-throughput results (PubChem BioAssay)
# Shown are actives, neighbours in structure and some others; about 8.5% of the full set was active somewhere.
# ALDH1A1 block: qHTS Assay for Inhibitors of Aldehyde Dehydrogenase 1 (ALDH1A1); Aldehyde dehydrogenase 1A1 (Homo sapiens), P00352; Purified ALDH1A1, NADH fluorescence, propionaldehyde substrate; Potency, µM (highest dose often 75.3 µM), without a hit: top-dose activity, negative = inhibition, actives largely listed as inhibitors; hit rate 7.3% among 220,000; active = well fitted inhibition curve with a large enough effect, not every such curve was filed as active; inconclusive = small, poorly fitted or top-dose-only effect, or another doubt; inactive = no such curve, though single readings can be large or run the other way;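 also: potency is read from the fitted curve at half-maximal effect; plate controls were no enzyme wells and a reference inhibitor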
# JMJD2E inh: qHTS Assay for Inhibitors of Human Jumonji Domain Containing 2E (JMJD2E); Lysine-specific demethylase 4E (Homo sapiens), B2RXH2; JMJD2E catalytic domain, FDH-coupled NADH fluorescence (FDH is formaldehyde dehydrogenase); Potency, µM (titrated, usually from 57.1 µM), without a hit: at the top dose activity change, negative = inhibition, most hits filed as inhibitors; hit rate 1.6% among 230,000; active = well fitted inhibition curve with a large enough effect, not every such curve was filed as active; inconclusive = small, poorly fitted or top-dose-only effect, or another doubt; inactive = no such curve, though single readings can be large or run the other way;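 also: potency is read from the fitted curve at half-maximal effect; 0% = wells with enzyme and -100% = buffer wells without enzyme; nearly all actives have a fitted effect of over 50% in size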
# Coupling enz: qHTS Assay for Inhibitors of Fructose-1,6-bisphosphate Aldolase from Giardia Lamblia: Coupling assay counterscreen; coupling enzyme system counterscreen, AmpLite Red fluorescence; hit rate 0.67% among 290,000; activity change, negative = inhibition, % at 58.2 µM, hits read low; in the data active = activity change below about -30%
#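 Final compound at 57.5 uM, incubated 10 min at RT with coupling enzyme reagent (glyceraldehyde-3-phosphate), then 20 min with substrate and AmpLite Red detection. Fluorescence read at 525/598 nm; tests interference with the coupling assay, not aldolase inhibition.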
# NPSR antag: qHTS Assay for Antagonists of the Neuropeptide S Receptor: cAMP Signal Transduction | Q6W5P4 | CHO-NPSR cells, cAMP TR-FRET, antagonist mode | Potency, µM (series often up to 38.3 µM), inactives show at the top dose activity change, negative = inhibition, usual class: inhibitors | hit rate 1% among 220,000 | AID 1461, 2008; also: potency is read from the fitted curve at half-maximal effect; nearly all actives have a fitted effect of over 50% in size
# Target sequence (Q6W5P4 whole entry, looked up): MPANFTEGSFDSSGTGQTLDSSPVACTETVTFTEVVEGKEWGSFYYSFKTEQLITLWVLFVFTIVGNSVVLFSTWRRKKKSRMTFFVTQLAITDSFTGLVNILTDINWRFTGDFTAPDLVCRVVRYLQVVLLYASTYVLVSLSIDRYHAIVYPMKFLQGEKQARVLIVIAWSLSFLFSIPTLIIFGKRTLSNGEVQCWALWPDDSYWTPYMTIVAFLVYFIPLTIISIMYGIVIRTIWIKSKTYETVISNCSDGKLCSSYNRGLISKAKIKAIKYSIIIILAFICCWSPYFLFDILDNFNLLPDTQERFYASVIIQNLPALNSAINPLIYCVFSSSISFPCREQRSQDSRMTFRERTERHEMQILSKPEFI
# Sfp PPTase inh: qHTS Assay for Inhibitors of Bacillus subtilis Sfp phosphopantetheinyl transferase (PPTase); Biochemical Sfp PPTase activity, qHTS; hit rate 3.5% among 310,000; 4'-phosphopantetheinyl transferase ffp (Bacillus subtilis), Q9F4F7; AID 1490, 2009; Potency, µM, inactives show largest response in the series, negative = inhibition, usual class: inhibitors;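 also: the enzyme is Sfp with the accession as filed and its product quenches rhodamine fluorescence; potency is read from the fitted curve at half-maximal effect; 0% = enzyme reaction without inhibitor and -100% = no enzyme wells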
#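 Buffer: 50 mM Hepes-Na pH 7.6, 10 mM MgCl2, 0.01% Nonidet P-40, 0.01% BSA. Enzyme 15 nM, pre-exposed to compound 15 min; substrates then added and fluorescence change tracked over 30 min.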
# GoLoco inh red: qHTS Assay for Inhibitors of RGS12 GoLoco Motif Activity (Red Fluorophore); Guanine nucleotide-binding protein G(i) subunit alpha-1 (Homo sapiens), P63096; Gai1:RGS12 GoLoco peptide FP, rhodamine, 10 min; Potency, µM (series often up to 61.6 µM), without a hit: at the highest dose activity, negative = inhibition, most hits filed as inhibitors; hit rate 0.44% among 230,000; AID 880, 2007; active = well fitted inhibition curve with a large enough effect, not every such curve was filed as active; inactive = no such curve, though single readings can be large or run the other way; also: potency is read from the fitted curve at half-maximal effect; nearly all actives have a fitted effect of over 30% in size
# Target sequence (P63096 whole entry, looked up): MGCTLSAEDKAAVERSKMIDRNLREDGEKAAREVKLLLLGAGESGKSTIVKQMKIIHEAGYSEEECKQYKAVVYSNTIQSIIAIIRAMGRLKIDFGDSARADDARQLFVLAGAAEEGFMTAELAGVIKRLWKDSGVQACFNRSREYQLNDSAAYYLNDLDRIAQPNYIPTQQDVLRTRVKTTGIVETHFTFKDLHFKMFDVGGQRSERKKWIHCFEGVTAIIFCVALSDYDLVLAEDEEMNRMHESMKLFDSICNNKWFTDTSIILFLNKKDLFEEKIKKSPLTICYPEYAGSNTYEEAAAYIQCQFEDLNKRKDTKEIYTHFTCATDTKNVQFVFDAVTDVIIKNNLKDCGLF
# Sfp inh conf: Confirmation qHTS Assay for Inhibitors of Bacillus subtilis Sfp phosphopantetheinyl transferase (PPTase); Potency, µM (series often up to 114 µM), for inactives: top-dose activity change, negative = inhibition, most hits filed as inhibitors; shares compounds with Sfp PPTase inh; Sfp PPTase enzymatic assay, qHTS titration; hit rate 79% among 380;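 also: potency is read from the fitted curve at half-maximal effect; plate controls were uninhibited Sfp reaction for no effect and no enzyme control for full effect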
# Sfp gel assay: Gel-Based Assay for Inhibitors of Bacillus subtilis Sfp phosphopantetheinyl transferase (PPTase) | shares compounds with Sfp PPTase inh | purified Sfp, gel-based phosphopantetheinylation read-out | Potency, µM, usual class: inhibitors | hit rate 20% among 210 | AID 2707, 2010;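 active = potency below 100 µM; inconclusive = dose-dependent response but potency above 100 µM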;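 also: band intensities scaled against SCH202676 control wells before curve fitting; potency is an IC50 for inhibitors of Sfp transfer activity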
# The depositor's hits bear a star; i = inactive; ? = inconclusive; / = not tested or not shown; ! = a repeat was not active; [ ] = another dose, or the depositor's remark. Unless noted, calls follow the shape of the dose curve; as a rule, active = well fitted curve in the direction sought with a large enough effect; inconclusive = small, poorly fitted or top-dose-only effect, or another doubt; inactive = no such curve, though single readings can be large; an effect the other way counts as inactive or inconclusive. Unless noted, % is scaled to controls: 0 for no effect and ±100 for the full control effect.
SMILES,ALDH1A1 block,JMJD2E inh,Coupling enz,NPSR antag,Sfp PPTase inh,GoLoco inh red,Sfp inh conf,others
CCCCCC1CC(=O)C=C(C)C1C(=O)OC (configuration not stated),-9%,0%,0,-4%,-8%,-15%,/,
COC(=O)C1=C(C)NC(C)=C(C(=O)OCC(C)C)C1c1ccccc1[N+](=O)[O-] (configuration not stated),/,/,/,/,40µM*,4%,37µM*,
O=C(CSc1n[nH]c(-c2ccccc2O)n1)N1CCOCC1,-6%,?,0,8%,3.5µM*,6%,15%,Sfp gel assay=i
Cc1cc(NC(=O)COc2ccccc2)n(-c2ccccc2)n1,?,2%,-2,6%[46.1 µM],6%,-13%,/,
Cc1cnc(=O)[nH]c1SCC(=O)c1ccc(F)cc1,/,/,0,/,14µM*,/,8.3µM*,
O=C(NCC1CC1)Nc1ccc(Cl)cc1,/,/,-1,/,7%,/,/,
N#C/C(=C/c1ccc(N2CCCCCC2)o1)c1ccc(Cl)cc1,7.9µM*,-28%,-20,10µM*,5µM*,79%,19µM*,
Cc1ccc(-c2nn(-c3ccccc3)cc2CO)cc1,/,/,2,/,5%,/,/,
CC(CCN1CCN(c2ccc(F)cc2)CC1)c1ccccc1 (configuration not stated),/,/,0,/,-6%,/,/,
c1csc(-c2nn3c(C4COc5ccccc5O4)nnc3s2)c1 (configuration not stated),8.9µM*,32µM*,1,-19%[46.1 µM],7.9µM*,-7%,24µM*,
CCC(CO)[n+]1c(C)cc(/C=C2\Sc3ccccc3N2Cc2ccccc2)cc1C (configuration not stated),?,-11%,-12,-47%,35µM*,96%,53µM*,Sfp gel assay=?
N#C/C(=C/c1ccc(N2CCCCC2)o1)c1cccc(F)c1,?,?,-29,10µM*,2.8µM*,58%,21µM*,Sfp gel assay=19µM*
CC1CCN(c2ccc(NC(=O)c3ccc(Br)o3)cc2)CC1,/,/,/,/,14%,/,/,
O=C(c1ccc(-c2ccc([N+](=O)[O-])cc2)o1)N1CCCCC1,11µM*,-15%,0,-25%,16µM*,-9%,19µM*,Sfp gel assay=?
Cc1ccc(-n2cc(CNCCN3CCOC3=O)c(-c3cccc(C)c3)n2)cc1,7.1µM*,2%,5,-11%,45µM*,-35%,-10%,Sfp gel assay=i
N#Cc1ccc2c(c1)C[C@]1(CCCCN3C(=O)c4ccccc4C3=O)Oc3c(c(=O)oc4ccccc34)C2O1,/,/,1,/,4%,/,/,
COc1cccc(CNc2cccc3cccnc23)c1O,?,-2%,-57*,22%[46.1 µM],4.5µM*,-19%,21µM*,Sfp gel assay=i
Clc1ccc(Cn2c(CN3CCCC3)nc3ccccc32)cc1,4%,8%,-13,?,79µM*!,12%,-2%,Sfp gel assay=i
COC(=O)c1sc(NC(=O)c2cc(-c3ccccc3)nc3ccccc23)c(C#N)c1C,14µM*,-1%,-73*,-9%[46.1 µM],0.63µM*,-1%,8.3µM*,
CCOC(=O)NCCOC(=O)Nc1ccc(Cl)cc1,5%,-2%,0,5%,4%,4%,/,
CCn1c(N)c(C(=O)NCc2cccnc2)sc1=S,1%,-8%,-2,-16%[46.1 µM],-13%,17%,/,
COc1cccc(C2/C(=C(/O)c3ccc4c(c3)CC(C)O4)C(=O)C(=O)N2CC2CCCO2)c1 (configuration not stated),/,/,/,/,9%,/,/,
CCOC(=O)c1cc(-c2ccccc2)sc1NC(=O)c1ccc(OC)cc1,?,13%,7,-3%[46.1 µM],14µM*,-13%,8.3µM*,
CCC(C(=O)NCc1cccnc1)n1nc(C)n2c(cc3occc32)c1=O (configuration not stated),/,/,2,/,14%,/,/,
Cc1c(C(=O)OCC(=O)N(C)c2ccccc2)oc2ccccc12,/,/,0,/,7%,/,/,
SMILES,ALDH1A1 block,JMJD2E inh,Coupling enz,NPSR antag,Sfp PPTase inh,GoLoco inh red,Sfp inh conf,others
Cc1ccc(S(=O)(=O)CC(=O)N2CCN(c3cccc(C(F)(F)F)c3)CC2)cc1,/,/,/,/,5%,/,/,
Cc1ccc(NCc2ccc(O)c3ncccc23)cc1,3%,-2%,-9,52%,3.5µM*,-23%,?,
CC(NC(=O)c1ccc(S(=O)(=O)N(C)C)cc1)c1ccc(-n2ccnc2)cc1 (configuration not stated),/,/,2,/,20%,/,/,
COc1cc2nc(N3CCN(C(=O)C4CCCO4)CC3)nc(N)c2cc1OC (configuration not stated),?,28µM*,-50*!,-15%[46.1 µM],56µM*!,3%,0%,Sfp gel assay=?
Cc1cc(O)c(/C=N/OCc2ccc(Cl)cc2Cl)c(=O)o1,8%,3%,14,0%,-2%,4%,/,
CN(CC(=O)Nc1ccc(N2CCOCC2)cc1)Cc1cc(=O)n2ccsc2n1,?,?,-6,19%,-10%,-9%,/,
Cn1ncc2c(c(SCc3ccc(Cl)cc3Cl)nn2C)c1=O,/,-26%,1,8%,25µM*,-14%,17µM*,
C[C@H](NC(=O)C1CCN(S(=O)(=O)c2ccccc2)CC1)C(=O)NCc1ccc(Cl)cc1Cl,/,/,/,/,1%,/,/,
S=C(Nc1ccccc1)N1N=CCC1c1ccccc1 (configuration not stated),?,-2%,1,-9%[46.1 µM],-1%,8%,/,
C=C1SC(=Nc2c(C)cccc2Cl)N(C(=O)c2sc3ccccc3c2Cl)C12CCCCC2,10%,1%,4,?,1%,8%,/,
Nc1nc2c(s1)CCc1c-2cnn1-c1ccccc1,?,?,3,?,2.5µM*,19%,7.4µM*,
COc1ccc(OCC(=O)NCC(c2ccc(OC)cc2)N2CCCCC2)cc1 (configuration not stated),/,/,0,/,5%,/,/,
CC(=O)CCc1oc2ccc(NC(C)=O)cc2c1-c1ccc(C)o1,?,?,-2,-6%[46.1 µM],13µM*,-34%,15µM*,Sfp gel assay=i
COc1ccc(NC(=O)c2cnc(SC)nc2C)c(OC)c1,/,/,1,/,6%,/,/,
